Measured values reported in PMC9838217, “Structure of SALL4 zinc finger domain reveals link between AT-rich DNA binding and Okihiro syndrome”.
Changes are numbered by the printed parent chain.

What was measured:
Assay in all cases: HT-SELEX; high values mean tight binding
Conditions in all cases: protein: recombinant; vector His6-GST; dsDNA, one strand shown
SALL4 ZFC4 WT (HT-SELEX) = target: T1, SALL4 ZFC4 WT (HT-SELEX) (Mus musculus, UniProt Q8BX22 870-940)
T1 sequence: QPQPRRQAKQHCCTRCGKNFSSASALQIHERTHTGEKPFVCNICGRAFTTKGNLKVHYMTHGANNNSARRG
In short: (§1)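 Binding signal is defined as the fold change of each canonical k-mer's read fraction versus the initial random library. Selections used 1 µg of purified recombinant mouse SALL4 zinc finger cluster 4 (residues 870–940) with library DNA (1.5 µg first cycle, 200 ng later) in 100 µl of 10 mM Tris–HCl pH 7.5, 50 mM NaCl, poly(dI-dC) and DTT, for 10 min at room temperature, followed by Ni2+ bead capture, washing and PCR. Up to 6 such cycles were run in triplicate before MiSeq sequencing and 6-mer scanning.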

[1] = target: T2, SALL4 ZFC4 R900W (HT-SELEX) (Mus musculus, UniProt Q8BX22 870-940, R900W)
T2 sequence: T1 sequence with R31W
In short: as §1

[2] = target: T3, SALL4 ZFC4 G921D (HT-SELEX) (Mus musculus, UniProt Q8BX22 870-940, G921D)
T3 sequence: T1 sequence with G52D
In short: as §1

Row | Sequence | binding signal (SALL4 ZFC4 WT (HT-SELEX)) | binding signal [1] | binding signal [2]
1 | AGACCC | 0.415 ± 0.0196 fold-change vs cycle 0 | 0.511 ± 0.0173 fold-change vs cycle 0 | 0.612 ± 0.0617 fold-change vs cycle 0
2 | GAAGGA | 0.959 ± 0.0373 fold-change vs cycle 0 | 1.11 ± 0.0789 fold-change vs cycle 0 | 1.08 ± 0.0796 fold-change vs cycle 0
3 | CACCGA | 0.338 ± 0.00929 fold-change vs cycle 0 | 0.392 ± 0.0114 fold-change vs cycle 0 | 0.523 ± 0.056 fold-change vs cycle 0
4 | AGTTAG | 1.428 ± 0.0117 fold-change vs cycle 0 | 1.56 ± 0.0647 fold-change vs cycle 0 | 1.46 ± 0.0871 fold-change vs cycle 0
5 | CCGGTA | 0.345 ± 0.0119 fold-change vs cycle 0 | 0.396 ± 0.0133 fold-change vs cycle 0 | 0.501 ± 0.0627 fold-change vs cycle 0
6 | ATAAAC | 2.24 ± 0.173 fold-change vs cycle 0 | 2.02 ± 0.13 fold-change vs cycle 0 | 1.76 ± 0.163 fold-change vs cycle 0
7 | CAGTGG | 0.426 ± 0.0423 fold-change vs cycle 0 | 0.497 ± 0.0328 fold-change vs cycle 0 | 0.595 ± 0.0248 fold-change vs cycle 0
8 | AGAGAC | 0.8 ± 0.0496 fold-change vs cycle 0 | 0.927 ± 0.0137 fold-change vs cycle 0 | 0.985 ± 0.0357 fold-change vs cycle 0
9 | ATCACA | 1.39 ± 0.0936 fold-change vs cycle 0 | 1.48 ± 0.0843 fold-change vs cycle 0 | 1.43 ± 0.11 fold-change vs cycle 0
10 | GCAAAA | 0.804 ± 0.0195 fold-change vs cycle 0 | 0.786 ± 0.0174 fold-change vs cycle 0 | 0.873 ± 0.0736 fold-change vs cycle 0
11 | AGGGAC | 0.483 ± 0.0313 fold-change vs cycle 0 | 0.559 ± 0.0327 fold-change vs cycle 0 | 0.674 ± 0.0751 fold-change vs cycle 0
12 | CGCTAA | 0.488 ± 0.0307 fold-change vs cycle 0 | 0.562 ± 0.0185 fold-change vs cycle 0 | 0.667 ± 0.039 fold-change vs cycle 0
13 | ATAACC | 1.63 ± 0.137 fold-change vs cycle 0 | 1.47 ± 0.11 fold-change vs cycle 0 | 1.38 ± 0.107 fold-change vs cycle 0
14 | AGTGAA | 1.35 ± 0.0774 fold-change vs cycle 0 | 1.52 ± 0.125 fold-change vs cycle 0 | 1.39 ± 0.134 fold-change vs cycle 0
15 | GTCCCA | 0.392 ± 0.0166 fold-change vs cycle 0 | 0.464 ± 0.0186 fold-change vs cycle 0 | 0.563 ± 0.0717 fold-change vs cycle 0
16 | CAAAGA | 1.18 ± 0.0383 fold-change vs cycle 0 | 1.34 ± 0.0673 fold-change vs cycle 0 | 1.28 ± 0.0399 fold-change vs cycle 0
17 | ACGTGA | 0.774 ± 0.0226 fold-change vs cycle 0 | 0.876 ± 0.021 fold-change vs cycle 0 | 0.931 ± 0.0233 fold-change vs cycle 0
18 | AACACG | 0.6337 ± 0.00219 fold-change vs cycle 0 | 0.737 ± 0.0205 fold-change vs cycle 0 | 0.823 ± 0.0377 fold-change vs cycle 0
19 | GAAATC | 1.25 ± 0.0302 fold-change vs cycle 0 | 1.28 ± 0.0173 fold-change vs cycle 0 | 1.27 ± 0.0773 fold-change vs cycle 0
20 | AACATA | 2.08 ± 0.152 fold-change vs cycle 0 | 1.96 ± 0.129 fold-change vs cycle 0 | 1.76 ± 0.196 fold-change vs cycle 0

Row | Sequence | binding signal (SALL4 ZFC4 WT (HT-SELEX)) | binding signal [1] | binding signal [2]
21 | ATCGAC | 0.576 ± 0.0406 fold-change vs cycle 0 | 0.632 ± 0.033 fold-change vs cycle 0 | 0.759 ± 0.0482 fold-change vs cycle 0
22 | GGGATA | 0.88 ± 0.0566 fold-change vs cycle 0 | 0.967 ± 0.0568 fold-change vs cycle 0 | 0.94 ± 0.0469 fold-change vs cycle 0
23 | AGCTGG | 0.346 ± 0.0084 fold-change vs cycle 0 | 0.411 ± 0.0182 fold-change vs cycle 0 | 0.522 ± 0.0592 fold-change vs cycle 0
24 | GAGTGC | 0.332 ± 0.0145 fold-change vs cycle 0 | 0.398 ± 0.019 fold-change vs cycle 0 | 0.554 ± 0.055 fold-change vs cycle 0
25 | CCAGTC | 0.437 ± 0.0378 fold-change vs cycle 0 | 0.533 ± 0.0426 fold-change vs cycle 0 | 0.62 ± 0.0337 fold-change vs cycle 0
26 | CCTAGC | 0.4 ± 0.0405 fold-change vs cycle 0 | 0.434 ± 0.0293 fold-change vs cycle 0 | 0.55 ± 0.055 fold-change vs cycle 0
27 | CTTACC | 0.909 ± 0.0427 fold-change vs cycle 0 | 1.06 ± 0.0534 fold-change vs cycle 0 | 1.02 ± 0.0246 fold-change vs cycle 0
28 | ACCTCA | 0.854 ± 0.0441 fold-change vs cycle 0 | 0.976 ± 0.0441 fold-change vs cycle 0 | 1.04 ± 0.0599 fold-change vs cycle 0
29 | CCGTAA | 0.687 ± 0.0267 fold-change vs cycle 0 | 0.78 ± 0.0395 fold-change vs cycle 0 | 0.825 ± 0.0254 fold-change vs cycle 0
30 | AGCTCC | 0.365 ± 0.00759 fold-change vs cycle 0 | 0.455 ± 0.0186 fold-change vs cycle 0 | 0.588 ± 0.0519 fold-change vs cycle 0
31 | ATACTG | 1.31 ± 0.0361 fold-change vs cycle 0 | 1.4 ± 0.0644 fold-change vs cycle 0 | 1.36 ± 0.0801 fold-change vs cycle 0
32 | AGCTGA | 0.687 ± 0.028 fold-change vs cycle 0 | 0.802 ± 0.0342 fold-change vs cycle 0 | 0.882 ± 0.0146 fold-change vs cycle 0
33 | ATCTTG | 1.3 ± 0.0534 fold-change vs cycle 0 | 1.44 ± 0.0813 fold-change vs cycle 0 | 1.38 ± 0.0795 fold-change vs cycle 0
34 | CCACAA | 0.612 ± 0.0144 fold-change vs cycle 0 | 0.71 ± 0.0271 fold-change vs cycle 0 | 0.759 ± 0.0161 fold-change vs cycle 0
35 | CATGCA | 0.683 ± 0.0413 fold-change vs cycle 0 | 0.757 ± 0.0296 fold-change vs cycle 0 | 0.805 ± 0.0272 fold-change vs cycle 0
36 | GGCAAA | 0.399 ± 0.0111 fold-change vs cycle 0 | 0.457 ± 0.0213 fold-change vs cycle 0 | 0.604 ± 0.0748 fold-change vs cycle 0
37 | CCGAAA | 0.495 ± 0.0231 fold-change vs cycle 0 | 0.559 ± 0.0265 fold-change vs cycle 0 | 0.66 ± 0.0717 fold-change vs cycle 0
38 | AATATG | 2.8 ± 0.213 fold-change vs cycle 0 | 1.83 ± 0.0804 fold-change vs cycle 0 | 1.66 ± 0.102 fold-change vs cycle 0
39 | CCATCC | 0.48 ± 0.0325 fold-change vs cycle 0 | 0.541 ± 0.0313 fold-change vs cycle 0 | 0.633 ± 0.0281 fold-change vs cycle 0
40 | CTACGA | 0.656 ± 0.0504 fold-change vs cycle 0 | 0.762 ± 0.0209 fold-change vs cycle 0 | 0.827 ± 0.0362 fold-change vs cycle 0

Row | Sequence | binding signal (SALL4 ZFC4 WT (HT-SELEX)) | binding signal [1] | binding signal [2]
41 | AATCAA | 2.03 ± 0.0966 fold-change vs cycle 0 | 2 ± 0.106 fold-change vs cycle 0 | 1.81 ± 0.125 fold-change vs cycle 0
42 | ACCTGA | 0.842 ± 0.0331 fold-change vs cycle 0 | 1 ± 0.047 fold-change vs cycle 0 | 1.02 ± 0.0552 fold-change vs cycle 0
43 | AGGTGA | 0.887 ± 0.0607 fold-change vs cycle 0 | 0.987 ± 0.0758 fold-change vs cycle 0 | 1.04 ± 0.0735 fold-change vs cycle 0
44 | CAGTGA | 0.806 ± 0.0191 fold-change vs cycle 0 | 0.934 ± 0.023 fold-change vs cycle 0 | 0.957 ± 0.0322 fold-change vs cycle 0
45 | TAAGGA | 1.59 ± 0.0522 fold-change vs cycle 0 | 1.71 ± 0.0756 fold-change vs cycle 0 | 1.54 ± 0.114 fold-change vs cycle 0
46 | TAGTAA | 2.21 ± 0.0521 fold-change vs cycle 0 | 2.24 ± 0.0692 fold-change vs cycle 0 | 1.89 ± 0.181 fold-change vs cycle 0
47 | GAGAAC | 0.84 ± 0.00885 fold-change vs cycle 0 | 1 ± 0.0376 fold-change vs cycle 0 | 1.04 ± 0.00942 fold-change vs cycle 0
48 | CAGCAG | 0.333 ± 0.0334 fold-change vs cycle 0 | 0.387 ± 0.024 fold-change vs cycle 0 | 0.523 ± 0.0543 fold-change vs cycle 0
49 | ACAATG | 1.23 ± 0.0338 fold-change vs cycle 0 | 1.34 ± 0.0389 fold-change vs cycle 0 | 1.32 ± 0.0407 fold-change vs cycle 0
50 | CACATA | 1.22 ± 0.0607 fold-change vs cycle 0 | 1.28 ± 0.0534 fold-change vs cycle 0 | 1.25 ± 0.0582 fold-change vs cycle 0
51 | GTTACA | 1.35 ± 0.0329 fold-change vs cycle 0 | 1.46 ± 0.0565 fold-change vs cycle 0 | 1.37 ± 0.0864 fold-change vs cycle 0
52 | GACTTA | 1.27 ± 0.0397 fold-change vs cycle 0 | 1.4 ± 0.0678 fold-change vs cycle 0 | 1.33 ± 0.102 fold-change vs cycle 0
53 | AATTAT | 4.89 ± 0.536 fold-change vs cycle 0 | 2.6 ± 0.249 fold-change vs cycle 0 | 2.25 ± 0.303 fold-change vs cycle 0
54 | ATCCTC | 0.944 ± 0.0401 fold-change vs cycle 0 | 1.06 ± 0.0699 fold-change vs cycle 0 | 1.09 ± 0.0423 fold-change vs cycle 0
55 | CTAGTA | 1.34 ± 0.0412 fold-change vs cycle 0 | 1.54 ± 0.0865 fold-change vs cycle 0 | 1.39 ± 0.135 fold-change vs cycle 0
56 | AGGAAG | 0.939 ± 0.0254 fold-change vs cycle 0 | 1.172 ± 0.0114 fold-change vs cycle 0 | 1.11 ± 0.034 fold-change vs cycle 0
57 | AGATTC | 1.34 ± 0.0579 fold-change vs cycle 0 | 1.42 ± 0.0466 fold-change vs cycle 0 | 1.39 ± 0.0922 fold-change vs cycle 0
58 | AATTCT | 2.05 ± 0.0669 fold-change vs cycle 0 | 1.99 ± 0.104 fold-change vs cycle 0 | 1.8 ± 0.162 fold-change vs cycle 0
59 | GACAAA | 0.966 ± 0.023 fold-change vs cycle 0 | 1.08 ± 0.0338 fold-change vs cycle 0 | 1.1 ± 0.0293 fold-change vs cycle 0
60 | ACAAGT | 1.24 ± 0.0226 fold-change vs cycle 0 | 1.4 ± 0.0269 fold-change vs cycle 0 | 1.35 ± 0.0304 fold-change vs cycle 0
